# Compounds with a hit are over-represented: about 11% of the library has one in this group of screens.
# HP1b chromo inh = HTS for Inhibitors of HP1-beta Chromodomain Interactions with Methylated Histone Tails | AlphaScreen HP1-beta / biotin-H3K9me3 peptide binding | Potency, µM (titrated, usually from 114 µM), inactives show at the highest dose activity change, negative = inhibition, hits mostly inhibitors | Chromobox protein homolog 1 (Homo sapiens), P83916 | actives 0.56% (n = 390,000); also: nearly all actives have a fitted effect of over 70% in size
#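 HP1-beta protein (50 nM final) preincubated 30 min at room temperature with biotinylated H3(1-18)K9me3 peptide (50 nM) in PBS pH 7.4, 0.01% Tween-20, then compound added for 30 min. AlphaScreen streptavidin donor/nickel chelate acceptor beads (10 ug/mL final), 30 min dark, luminescence read.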
# JMJD2A Tudor = qHTS Assay for Inhibitors of JMJD2A-Tudor Domain | actives 4.4% (n = 390,000) | AID 504339, 2011 | Potency, µM (highest dose often 114 µM), for the others: at the highest dose activity change, negative = inhibition, actives largely listed as inhibitors | AlphaScreen JMJD2A-Tudor / H3K4me3 peptide binding; also: % is scaled to controls: 0 for no effect and ±100 for the full control effect; nearly all actives have a fitted effect of over 50% in size
# VDR inhibitor = Inhibitors of the vitamin D receptor (VDR): qHTS. Potency, µM, for the others: max response, negative = inhibition, usual class: inhibitors. actives 0.93% (n = 400,000). AID 504847, 2011. VDR-SRC2-3 peptide fluorescence polarization, 2 h. Vitamin D3 receptor (Homo sapiens), P11473; also: % is scaled to controls: 0 for no effect and ±100 for the full control effect
#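 Fluorescence polarization assay of small-molecule disruption of VDR binding to coregulator peptide SRC2-3. Compounds and controls pin-transferred, then read after 2 h incubation at ambient room temperature.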
# G9a inh = qHTS Assay for Inhibitors of Histone Lysine Methyltransferase G9a; actives 8.8% (n = 350,000); AID 504332, 2011; G9a H3K9 monomethylation, AlphaScreen, 2 h; Potency, µM (titrated, usually from 102 µM), for the others: top-dose activity, negative = inhibition, most hits filed as inhibitors; Histone-lysine N-methyltransferase EHMT2 (Homo sapiens), Q96KQ7; also: % is scaled to controls: 0 for no effect and ±100 for the full control effect; nearly all actives have a fitted effect of over 75% in size
#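 G9a (20 nM) was preincubated 15 min with compound, then reacted 2 h at room temperature with 500 nM biotin-H3K9 peptide and 20 µM SAM. Monomethyl-H3K9 detected by AlphaScreen using anti-H3K9me1 antibody.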
# BAZ2B block = qHTS Assay for Inhibitors of BAZ2B; AlphaScreen BAZ2B-H3K14Ac peptide displacement; Potency, µM (series often up to 114 µM), without a hit: at the top dose activity change, negative = inhibition, most hits filed as inhibitors; actives 4.4% (n = 360,000); AID 504333, 2011; also: % is scaled to controls: 0 for no effect and ±100 for the full control effect; nearly all actives have a fitted effect of over 60% in size
# Target sequence (Q9UIF8 whole entry, looked up): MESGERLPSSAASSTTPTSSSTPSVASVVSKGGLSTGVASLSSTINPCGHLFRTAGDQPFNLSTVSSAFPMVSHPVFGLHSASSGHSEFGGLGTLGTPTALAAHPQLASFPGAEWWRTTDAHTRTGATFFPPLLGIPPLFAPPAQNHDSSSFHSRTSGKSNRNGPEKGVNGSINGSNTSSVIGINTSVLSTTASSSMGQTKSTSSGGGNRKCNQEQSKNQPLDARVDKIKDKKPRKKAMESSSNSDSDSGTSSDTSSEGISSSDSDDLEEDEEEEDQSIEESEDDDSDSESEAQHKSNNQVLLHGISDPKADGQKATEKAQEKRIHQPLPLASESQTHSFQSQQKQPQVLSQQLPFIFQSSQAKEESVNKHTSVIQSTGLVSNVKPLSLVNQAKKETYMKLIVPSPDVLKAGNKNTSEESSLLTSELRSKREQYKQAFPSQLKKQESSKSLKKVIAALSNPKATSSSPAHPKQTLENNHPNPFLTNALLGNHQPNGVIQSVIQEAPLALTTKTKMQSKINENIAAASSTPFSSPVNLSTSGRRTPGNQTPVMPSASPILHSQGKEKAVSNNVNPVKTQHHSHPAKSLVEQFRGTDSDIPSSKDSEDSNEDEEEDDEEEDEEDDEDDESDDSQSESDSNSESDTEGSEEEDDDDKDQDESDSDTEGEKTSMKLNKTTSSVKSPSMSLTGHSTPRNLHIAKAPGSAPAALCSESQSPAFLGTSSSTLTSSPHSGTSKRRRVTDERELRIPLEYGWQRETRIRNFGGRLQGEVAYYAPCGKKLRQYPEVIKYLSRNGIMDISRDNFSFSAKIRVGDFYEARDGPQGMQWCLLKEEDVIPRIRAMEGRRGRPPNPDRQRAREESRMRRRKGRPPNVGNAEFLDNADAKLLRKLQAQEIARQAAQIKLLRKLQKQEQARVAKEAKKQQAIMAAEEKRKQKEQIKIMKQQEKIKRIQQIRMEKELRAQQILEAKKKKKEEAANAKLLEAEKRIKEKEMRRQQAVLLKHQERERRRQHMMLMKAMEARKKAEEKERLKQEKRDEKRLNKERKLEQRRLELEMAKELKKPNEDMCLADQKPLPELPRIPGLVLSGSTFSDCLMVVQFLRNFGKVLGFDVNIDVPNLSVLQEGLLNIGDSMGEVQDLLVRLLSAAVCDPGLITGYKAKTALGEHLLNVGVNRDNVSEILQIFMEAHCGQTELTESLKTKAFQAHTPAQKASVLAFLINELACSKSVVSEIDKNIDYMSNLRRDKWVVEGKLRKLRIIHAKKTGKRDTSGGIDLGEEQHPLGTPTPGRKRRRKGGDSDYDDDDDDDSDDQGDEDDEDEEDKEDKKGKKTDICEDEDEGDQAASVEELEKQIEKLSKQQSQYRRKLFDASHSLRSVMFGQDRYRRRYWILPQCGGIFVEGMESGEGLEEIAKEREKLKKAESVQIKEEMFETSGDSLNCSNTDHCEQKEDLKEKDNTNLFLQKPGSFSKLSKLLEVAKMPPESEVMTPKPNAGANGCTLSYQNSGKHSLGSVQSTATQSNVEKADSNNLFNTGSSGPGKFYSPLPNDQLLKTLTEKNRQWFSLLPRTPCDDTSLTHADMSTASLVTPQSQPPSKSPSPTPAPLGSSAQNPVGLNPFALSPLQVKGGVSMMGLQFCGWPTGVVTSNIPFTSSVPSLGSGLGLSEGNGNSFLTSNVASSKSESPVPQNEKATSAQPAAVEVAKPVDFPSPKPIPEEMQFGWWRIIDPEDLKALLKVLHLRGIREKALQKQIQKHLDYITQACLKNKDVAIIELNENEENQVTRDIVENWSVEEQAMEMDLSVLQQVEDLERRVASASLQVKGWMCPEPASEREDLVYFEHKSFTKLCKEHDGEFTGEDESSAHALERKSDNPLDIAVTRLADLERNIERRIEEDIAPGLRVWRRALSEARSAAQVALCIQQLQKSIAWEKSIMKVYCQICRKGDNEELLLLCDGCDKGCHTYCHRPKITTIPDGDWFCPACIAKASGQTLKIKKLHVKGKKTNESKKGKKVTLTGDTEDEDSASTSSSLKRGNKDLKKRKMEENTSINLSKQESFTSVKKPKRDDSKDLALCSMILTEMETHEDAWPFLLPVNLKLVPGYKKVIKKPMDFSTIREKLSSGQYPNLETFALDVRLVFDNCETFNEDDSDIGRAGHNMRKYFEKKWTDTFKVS
#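 BAZ2B 50 nM plus b-H3(5-23)K14Ac 50 nM, PBS pH 7.4/0.01% Tween-20, 30 min RT; compound added (max 110 uM), 30 min RT; streptavidin donor/Ni-chelate acceptor beads 10 ug/mL final, 20 min dark; AlphaScreen read.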
# PLK1 PBD block = qHTS for Inhibitors of PLK1-PDB (polo-like kinase 1 - polo-box domain): Primary Screen. Serine/threonine-protein kinase PLK1 (Homo sapiens), P53350. Plk1 PBD binding of FITC phosphopeptide, fluorescence polarization. Potency, µM, without a hit: max response, negative = inhibition, most hits filed as inhibitors. actives 2.8% (n = 360,000). AID 720504, 2013; also: series mostly up to about 57 µM; % is scaled to controls: 0 for no effect and ±100 for the full control effect; nearly all actives have a fitted effect of over 65% in size
# Starred values were filed as active, the others as inactive; ? = inconclusive; · = no result shown; ! = not active in a repeat; [ ] = dose if it differs, or a comment. Calls follow the shape of the dose curve; as a rule, active = well fitted curve in the direction sought with a large enough effect; inconclusive = small, poorly fitted or top-dose-only effect, or another doubt; inactive = no such curve, though single readings can be large; an effect the other way counts as inactive or inconclusive. Potency is read from the fitted curve at half-maximal effect.
SMILES,HP1b chromo inh,JMJD2A Tudor,VDR inhibitor,G9a inh,BAZ2B block,PLK1 PBD block
O=C(Oc1cccc(C(=S)N2CCOCC2)c1)c1cc([N+](=O)[O-])cc([N+](=O)[O-])c1,-18.1%,?,22.5%,35.5µM*,?,?
COc1ccc(OCC(=O)NCc2nc(-c3ccccc3)no2)cc1,-14.6%[57 µM],-32.8%,-16.2%,·,·,29.9µM*
C=CCn1c(-c2cccc(OC)c2OC)n[nH]c1=S,31.5%,7.94µM*,-6.5%,20µM*,-28.9%,-1.3%
Cc1cc(C)c2oc(C(=O)Nc3sc4c(c3C(=O)NCc3ccco3)CCC4)cc(=O)c2c1,48.8%,-5.9%,2.2%,0.2%[59 µM],-1.3%,·
O=C(Nc1nnc(S(=O)(=O)N2CCCC2)s1)c1ccccc1Cl,36.8%,?,-8.5%,?,5.01µM*!,-3.0%
Cc1cccc(NC(=S)N/C(=N/S(=O)(=O)c2ccccc2)c2ccccc2)c1,-17.4%,-18.1%,89.1µM*!,?,-20.8%,23.8µM*
CCO[C@@H]1OC(C(=O)N2CCOCC2)=C[C@H](c2coc3ccccc3c2=O)[C@H]1CCCO,33.7%,-31.7%,-7.4%,25.4%[59 µM],1.9%,-1.9%
CN(C)S(=O)(=O)c1ccc(NC(=O)CN2CCCc3ccccc32)cc1,-19.2%,?,-0.8%,39.8µM*,?,-12.0%
O=C(NCc1nc2ccccc2[nH]1)c1cccc(S(=O)(=O)N2CCCC2)c1,38.0%,-5.5%,-2.7%,-25.5%,5.9%,-12.4%
Cc1ccc(C(=O)Nc2ccc(C(=O)N/N=C/c3cccnc3)cc2)cc1,?,?,5.9%,79.4µM*,-34.4%,-1.4%
CC(C)(C)C1CCc2nc(NC(=O)Cc3ccccc3)sc2C1 (stereo not drawn),33.9%,-1.3%,5.2%,-8.7%[59 µM],7.1%,·
Cc1cnc(NC(=O)c2ccncc2)s1,10.9%,4.5%,-4.8%,50.1µM*,-29.2%,3.0%
O=C1NC(=S)N/C1=C\c1cccc([N+](=O)[O-])c1,16.1%,1.0%,-4.2%,50.1µM*,-3.4%,-5.8%
C=CCN=c1scc(-c2ccc3c(c2)NC(=O)CO3)n1/N=C(\C)c1ccccn1,5.7%,-27.9%,-11.2%,?,?,?
O=C(Cc1ccc(Cl)c(Cl)c1)NNC(=S)NCC1CCCO1 (stereo not drawn),52.3%,-17.6%,-11.8%,21.9%[0.501 µM],-0.2%,-29.2%
c1ccc(CNc2nc(-c3cccnc3)nc3ccccc23)cc1,29.0%,-16.1%,17.8µM*!,-2.5%,-4.2%,-7.9%
COCCn1c(=O)c(-c2ccc(F)cc2)nc2cnc(OC)nc21,·,·,-14.0%,4.6%[0.501 µM],·,·
Cc1nc2ccccc2c(=O)n1NC(=O)COc1ccccc1,3.7%,-17.2%,5.9%,-42.7%[12.7 µM],-21.7%,-4.1%
CCc1ccc2[nH]c3nc(SCC(=O)NCC4CCCO4)nnc3c2c1 (stereo not drawn),7.6%,-0.4%,-12.7%,18.1%,-3.3%,-0.5%
CC(NC(=O)CN(C)CC(=O)Nc1ccccc1Br)c1ccccc1 (stereo not drawn),-6.2%,28.2µM*,6.6%,-120.7%[12.7 µM],31.6µM*,-6.0%
O=C(Nc1cccc(Cl)c1Cl)c1cc(S(=O)(=O)N2CCC3(CC2)OCCO3)ccc1F,32.1%,-20.5%,13.1%,-8.9%[59 µM],6.7%,·
O=C(O)/C(=C\c1ccc(Cl)c([N+](=O)[O-])c1)c1ccc(S(=O)(=O)N2CCCC2)s1,-1.8%,?,-7.5%,-3.8%[2.33 µM],56.2µM*,-25.9%
CCOc1cc(C2CC(=O)NC3=C2C(=O)C(C(=O)OC)C(C)C3)cc(Cl)c1O (stereo not drawn),5.5%,-27.9%,8.6%,50.1µM*,?,-7.4%
O=Cc1nc(-c2ccc(Cl)cc2)n2ccccc12,45.6%,?,-13.1%,4.2%,4.4%,-4.7%
COc1c(/C=N/NC(N)=S)c(C)nn1-c1ccccc1,18.3%,-31.2%,-19.2%,6.9%,-0.6%,-14.4%
SMILES,HP1b chromo inh,JMJD2A Tudor,VDR inhibitor,G9a inh,BAZ2B block,PLK1 PBD block
Cc1ccccc1C1CC(c2cccs2)Nc2nnnn21 (stereo not drawn),23.1%,-17.2%,-7.0%,17.0%[59 µM],-13.0%,-0.5%
Cc1ccc(S(=O)(=O)c2ccc([N+](=O)[O-])o2)cc1,-14.3%,?,44.7µM*,·,·,0.844µM*
CCN(CC)S(=O)(=O)c1ccc(N2CCOCC2)c(NC(=O)C2CC2)c1,18.0%,-7.9%,-2.8%,5.2%,4.4%,3.7%
O=C(COc1ccccc1)Nn1cnc2ccccc21,30.7%,-14.6%,1.3%,20µM*,?,?
Cc1cc(C)cc(C(=O)NC(CC(N)=O)c2ccc(N3CCC(Br)CC3)c([N+](=O)[O-])c2)c1 (stereo not drawn),32.9%,-28.7%,11.0%,?,-37.0%,-0.2%
Cc1ccc2c(N)c(C(=O)N(c3ccccc3)c3ccccc3)sc2n1,35.1%,-5.3%,-0.5%,14.1µM*,-12.9%,-4.9%
COc1ccc2c(-c3ccccc3)cc(=S)[nH]c2c1,11.9%,-14.6%,?,?,-16.1%,?
O=C(NC(=S)N1CCc2ccccc21)c1ccccc1Cl,-1.3%,-22.8%,-2.4%,1.0%,-23.5%,-7.9%
COc1cc(-c2nnc(SC/C=C/c3ccccc3)n2N)cc(OC)c1OC,11.9%,-2.1%,2.6%,-2.1%[12.7 µM],-3.4%,-3.0%
COc1ccc(NC(=O)CSc2oc(-c3ccc(C)cc3)nc2S(=O)(=O)c2ccc(C)cc2)c(OC)c1,?,56.2µM*,14.8%,?,0.7%,·
COc1cc(OC)cc(C(=O)NNC(=S)Nc2ccccc2OC)c1,21.3%,-10.5%,-4.9%,39.8µM*,-7.2%,-8.2%
CCCN(CC(=O)Nc1ccccc1OC)C(=O)Cc1ccc2c(c1)CCC2,4.9%,-12.4%,?,?,-3.7%,21.2µM*
O=S1(=O)CCO[C@H]2Cc3ccccc3[C@H]2N1Cc1ccc(F)cc1,71.6%,0.7%,4.3%,-12.4%,-2.7%,-4.7%
COC(=O)c1[nH]c2cc(OC)ccc2c1NC(=O)CCN1CCCC(C)(C)C1,9.4%,-5.3%,-7.9%,56.2µM*,-4.9%,-7.1%
CCCC(=O)Nc1ccc(-c2csc(NNC(C)=O)n2)cc1,38.4%,-18.2%,7.6%,35.5µM*,0.6%,?
COc1ccc(-c2noc(N3CCN(c4cccc(Cl)c4)CC3)n2)cc1OC,22.1%,-8.6%,8.0%,-21.1%[59 µM],-11.8%,·
Cc1ccc(-c2nc(CS(=O)CC(=O)N3CCN(c4cccc(Cl)c4)CC3)c(C)o2)cc1 (stereo not drawn),-16.0%,?,-18.3%,?,25.1µM*,·
Cc1oc2c(c1C(=O)Nc1cccc3ccccc13)CCCC2,?,?,?,1.9%[59 µM],-1.6%,2.99µM*

# High-throughput results as filed in PubChem BioAssay.
